# Assay outcomes as filed in PubChem.
# Integrin act MD: activators of alpha7 integrin expression for muscular dystrophy; alpha7betagal myoblasts, beta-gal FDG fluorescence, 48 h; Potency, µM (top dose mostly 38.3 µM), without a hit: top-dose activation, actives largely listed as activators; 350,000 tested, 0.064% active; AID 624291;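 also: potency is read from the fitted curve at half-maximal effect; 100% = response of the positive control SU9516; nearly all actives have a fitted effect of over 60% in size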
#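 alpha7betagal+/- myoblasts (passage 13, 250/well) treated 48 h at 37C with compounds at 1:260 dilution of DMSO stock. Lysed, then beta-galactosidase activity read as FDG fluorescence (ex 480/em 540) after 30 min, with pre-read for autofluorescence.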
# Gal4-VP16 FLuc: Gal4-VP16 reporter inhibition counter-screen. 310,000 tested, 3.5% active. Drosophila S2 Gal4-VP16 UAS-luciferase, luminescence, 20 h. Potency, µM (series often up to 53.6 µM), inactives show at the highest dose activity, negative = inhibition, actives largely listed as inhibitors;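 also: Gal4-VP16 expression switched on by copper sulfate through the metallothionein promoter; potency is read from the fitted curve at half-maximal effect; % is scaled to controls: 0 for no effect and ±100 for the full control effect; nearly all actives have a fitted effect of over 50% in size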
# ERG Ets-DNA blk: ERG Ets/DNA interaction inhibition | fluorescence polarization, His-ERG Ets domain / labelled DNA | Potency, µM (series often up to 76.9 µM), inactives show at the top dose FP activity, negative = inhibition, most hits filed as inhibitors | 370,000 tested, 0.028% active; active = well fitted inhibition curve with a large enough effect in the polarisation, with a control signal flat; inconclusive = small, poorly fitted or top-dose-only effect, or effect the other way, or a change in a side signal; inactive = no such curve, though single readings can be large or run the other way; the % refers to the polarisation;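 also: polarization taken with two DNA probes labelled with fluorescein and Texas red; potency is read from the fitted curve at half-maximal effect; % of control where 0% means no effect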
# Target sequence (P11308 whole entry, looked up, the tested form may be a part): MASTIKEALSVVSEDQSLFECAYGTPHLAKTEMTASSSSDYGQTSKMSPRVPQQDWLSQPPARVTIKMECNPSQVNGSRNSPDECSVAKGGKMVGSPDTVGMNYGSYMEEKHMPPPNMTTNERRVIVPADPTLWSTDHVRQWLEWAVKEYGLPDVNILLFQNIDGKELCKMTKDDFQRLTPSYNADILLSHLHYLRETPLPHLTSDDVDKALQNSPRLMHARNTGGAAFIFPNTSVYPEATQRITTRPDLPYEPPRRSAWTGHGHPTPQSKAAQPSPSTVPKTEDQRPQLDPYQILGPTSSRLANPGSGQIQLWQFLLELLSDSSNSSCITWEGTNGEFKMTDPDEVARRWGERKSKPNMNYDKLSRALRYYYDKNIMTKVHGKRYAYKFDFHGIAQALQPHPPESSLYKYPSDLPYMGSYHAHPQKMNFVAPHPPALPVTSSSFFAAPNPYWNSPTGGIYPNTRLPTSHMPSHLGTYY
#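 His-tagged ERG Ets domain (1 uM in the protein solution; 300mM KCl, 50mM Tris-HCl, 1mM EDTA, 1mM DTT, pH 7.5) received compound, then a probe mix of 5 nM fluorescein-DNA and 100nM Texas-615-DNA. Fluorescence polarization was read for both dyes.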
# Giardia kill: Giardia lamblia killing; AID 540267; Giardia lamblia trophozoite viability; 340,000 tested, 0.15% active; activity change, % at 7.66 µM, hits read low; in the data active = activity change below about -80%; inconclusive = between about -30% and that limit;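 also: parasites exposed to compound for two days anaerobically before the ATP read; % is scaled to controls: 0 for no effect and ±100 for the full control effect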
#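 Luminescence from cellular ATP indicates surviving trophozoites (100 cells/well) following 48 hrs anaerobic compound treatment at 37 deg C; signal develops 15-30 min at room temperature.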
# RORg inh: inhibitors of mouse ROR gamma transcriptional activity | P51450 | Drosophila S2 Gal4-RORgamma UAS-luciferase reporter, 20 h | Potency, µM (series often up to 53.6 µM), without a hit: at the highest dose activity change, negative = inhibition, hits mostly inhibitors | 310,000 tested, 5.4% active | AID 2551; also: potency is read from the fitted curve at half-maximal effect; % is scaled to controls: 0 for no effect and ±100 for the full control effect; nearly all actives have a fitted effect of over 60% in size
#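 Luminescence from a UAS-regulated Photinus luciferase reporter in stably transfected Drosophila Schneider cells is measured; decreased signal marks ROR gamma inhibition. Fusion expression is induced by 700 uM copper sulfate for 20 hr.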
# The depositor's hits bear a star; ? = inconclusive; / = no result shown; [ ] = another dose, or the depositor's remark. The entries come from a sample that favours hits as a whole. Unless noted, calls follow the shape of the dose curve; as a rule, active = well fitted curve in the direction sought with a large enough effect; inconclusive = small, poorly fitted or top-dose-only effect, or another doubt; inactive = no such curve, though single readings can be large; an effect the other way counts as inactive or inconclusive.
SMILES,Integrin act MD,Gal4-VP16 FLuc,ERG Ets-DNA blk,Giardia kill,RORg inh
O=[N+]([O-])c1nn(-c2ccc3c(c2)OCCO3)n(O)c1=NC1CCCCC1,-29.4%,?,2.6%,-84.2*,27.0%
Cc1cccc(-c2n[nH]c(=S)n2-c2ccccc2)c1[N+](=O)[O-],10.0%,?,-4.0%,13.8,12.6µM*
Cc1cc(C(=O)N/N=C\c2ccc(COc3ccc([N+](=O)[O-])cc3)o2)ccc1[N+](=O)[O-],9.8%,?,-6.4%,1.9,11.2µM*
CCc1cc(C(=O)NNC(=O)CCl)sc1C,-33.7%,17.3%,-1.6%,10.7,10µM*
C/C(CC(=O)Nc1ccc(Cl)c(C(F)(F)F)c1)=N\NC(N)=S,-25.2%,?,-8.0%,3.9,11.2µM*
COc1ccc(CCNC(=O)c2ccc3c(c2)OCCO3)cc1,-10.4%,0.0%,-3.5%,-20.4,-8.0%
COC(=O)c1ccccc1NC(=O)c1nc(-c2ccc(C)cc2)n2c1CCCCC2,/,/,1.1%,/,/
COc1ccc(S(=O)(=O)NCCCC(=O)Nc2ccc(Sc3ccc(N)cc3)cc2)cc1,/,?,/,/,14.7%
Cc1ccc(C)c(-n2c(-c3ccc4c(c3)OCO4)n[nH]c2=S)c1,-11.4%,-0.4%,-8.0%,-1.3,7.4%
COc1ccc(C)cc1Nc1n[n+](-c2ccccc2)c(-c2cc(OC)c(OC)cc2Br)s1,-25.1%,?,7.3%,-14.4,10µM*
COc1ccc(CN(C)C(=O)c2ccccc2Sc2ccccc2C#N)c(OC)c1,-47.6%,-0.2%,6.3%,-25.2,22.6%
COc1ccc(N2CCN(C(=O)Cc3ccc(OC)c(OC)c3)CC2)cc1,9.4%,-29.3%,-8.8%,-0.8,?
COc1ccc(-c2nnc3n2N=C(c2ccccc2OC)CS3)c(OC)c1,/,-5.0%,/,/,-14.7%
COc1cc(OC)c(NC(=O)Nc2nnc(N(C)C3CCCCC3)s2)cc1Cl,/,/,1.5%,/,/
Fc1cccc(/C=N/Nc2ncnc3nc[nH]c23)c1,-12.4%,6.4%,-3.3%,-27.4,?
Cc1ccccc1CS(=O)(=O)c1nnc([C@H](Cc2ccccc2)NC(=O)OC(C)(C)C)o1,-58.9%,3.16µM*,-12.2%,-3.4,-15.6%
Cc1cccc(C(=O)NC(C(=O)Nc2ccccc2N2CCOCC2)C(C)C)c1 (centres undefined),12.1%,0.5%,-3.7%,-19.7,2.3%
Cc1cc(C)n(-c2nc(NCC(C)O)c3c4c(sc3n2)CCCC4)n1 (centres undefined),9.8%,1µM*,-3.3%,-13.5,?
Cc1ccc(-c2noc(CNC(=O)c3ccc(C)c(Cl)c3)n2)cc1,/,/,2.7%,/,/
CC1=C(C(=O)NC2CCCc3c2cnn3-c2cccc(C)c2C)OCCO1 (centres undefined),-51.5%,11.2µM*,-1.6%,18.0,?
CN=c1scc(C)n1/N=C/c1ccc(O)cc1,-33.0%,2.51µM*,-19.0%,-18.3,?
CCCc1sc(N/N=C/c2ccccn2)nc1-c1ccc(F)cc1,-49.8%,0.316µM*,/,14.5,0.282µM*
CC(/C=N/n1c(-c2ccc(Cl)cc2)n[nH]c1=S)=C\c1ccco1,4.9%,3.98µM*,-2.7%,-16.2,3.16µM*
C=CCSc1n[nH]c2nc3c(c(=O)n12)C1(CCCC1)Cc1ccccc1-3,12.0%,11.2µM*,-1.9%,0.6,5.62µM*
CC1CCc2sc(C(=O)OCC(=O)NCc3ccc(F)cc3)cc2C1 (centres undefined),-7.3%,?,-4.7%,-4.9,-39.8%
SMILES,Integrin act MD,Gal4-VP16 FLuc,ERG Ets-DNA blk,Giardia kill,RORg inh
N=C1/C(=C/c2cccn2Cc2ccc(Cl)cc2)C(=O)N=C2SC=CN12,4.8%,5.01µM*,-2.6%,4.2,3.98µM*
Cc1ccc(C(=O)Nc2ccc3ncccc3c2)cc1,32.9%,11.2µM*,-3.1%,-84.8*,14.1µM*
COC(=O)c1cc(-c2ccc(OC)cc2)n[nH]1,1.6%,5.5%[10 µM],4.3%,-13.0,-4.2%
CC1CC(C)CN(S(=O)(=O)c2ccc(C(=O)Nc3nnc(C4CC4)o3)cc2)C1 (centres undefined),-28.3%,0.631µM*,-8.2%,-20.8,0.562µM*
Cc1cc(C(C)(C)C)oc1C(=O)N(CC(=O)NC1CCCC1)c1c(C)cccc1C,-53.4%,-4.9%[0.365 µM],1.6%,-5.3,-26.5%
CC[C@@H]1/C=C(\C)C[C@H](C)C[C@H](OC)[C@H]2O[C@@](O)(C(=O)C(=O)N3CCCC[C@H]3C(=O)O[C@H](/C(C)=C/[C@@H]3CC[C@H](Cl)[C@H](OC)C3)[C@H](C)[C@@H](O)CC1=O)[C@H](C)C[C@@H]2OC,/,-19.3%,/,/,4.0%
COc1ccc(C)cc1Nc1n[n+](-c2ccccc2)c(-c2c(OC)ccc3ccccc23)s1,-3.5%,/,6.4%,2.2,/
COc1ccccc1Nc1nc(-c2sc(NC(=O)c3ccc([N+](=O)[O-])cc3)nc2C)cs1,/,-29.6%,/,/,3.98µM*
CN1C(=O)/C(=C/c2ccc(OCc3cccc(F)c3)cc2)NC1=S,8.6%,?,-22.8%,-15.0,7.08µM*
O=C(Nc1cnn(Cc2ccc(Cl)cc2Cl)c1)c1noc2c1CCc1ccccc1-2,/,/,3.6%,/,/
Nc1nc(-c2nn(Cc3ccccc3F)c3ncccc23)ncc1C1CC1,/,12.6µM*,/,/,1.78µM*
Cc1cc2c(cc1C)N(C(=O)CSC1=NCCS1)C(C)(C)c1ssc(=S)c1-2,-33.6%,1.5%[0.365 µM],-2.3%,-5.0,3.98µM*
COc1cc(OC)nc(Oc2ccccc2C(=O)Oc2ccc(Cl)cc2)n1,13.6%,0.4%,-10.3%,6.4,1.4%
CC(=O)n1cc(/C=N/NC(=O)c2sc(C)nc2C)c2ccccc21,8.6%,?,-5.4%,-17.6,14.1µM*
COC(=O)C1=C(C)N(Cc2ccccc2)C(=NCCc2cccnc2)N[C@H]1c1ccc(Br)cc1,0.0%,-24.0%,-0.7%,4.0,?
CCOc1cc(C2NN=C(c3ccc(C)cc3)S2)ccc1O (centres undefined),-0.6%,14.1µM*,1.1%,-13.3,1.12µM*
CCCCc1ccc(NC(=O)Nc2cccnc2)cc1,0.0%,5.1%,4.1%,-25.9,42.4%
Cc1c(NC(=O)COC(=O)CCc2c[nH]c3ccccc23)c(=O)n(-c2ccccc2)n1C,-9.6%,-2.3%,-4.2%,16.7,-14.7%
COc1ccc(C2(C(=O)NCCc3ccccc3)CCCC2)cc1OC,-4.3%,1.6%,-0.6%,9.9,0.0%
CCS(=O)(=O)c1ncc(Cl)c(C(=O)Nc2ccc(C)cc2)n1,-52.1%,2µM*,1.7%,-27.6,5.01µM*
O=C(Nc1ccc(Oc2ccc(NC(=O)Nc3ccccc3Cl)cc2)cc1)Nc1ccccc1Cl,-18.3%,?,-26.9%,-10.8,2.51µM*
Cc1ccc(C(=O)Nc2nnc(S(=O)(=O)N(C)Cc3ccc(F)cc3)s2)cc1,/,/,1.9%,/,/
COc1c(/C=N/Nc2ccc([N+](=O)[O-])cc2[N+](=O)[O-])c(C)nn1-c1ccccc1,7.3%,-4.1%,-13.2%,-7.2,-1.1%
CC(C)N(Cc1ccccc1)C(=O)CCS(=O)(=O)c1cc2c(cc1Cl)NC(=O)CO2,/,/,2.2%,/,/
